PI5P4Ka inh: PI5P4K alpha (human) kinase inhibition | max response, % | 330,000 compounds, 1.2% hits | P48426 | PI5P4Kalpha enzyme, ADP-Glo luminescence, 60 min; active compounds read low | AID 652105; active = max response of -50% or lower; inconclusive = between -30% and -50%; inactive = -30% or higher; note: value at the top dose of about 77 µM; % is set by controls: 0 for no effect and ±100 for the full control effect
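PI5P4Kalpha ADP-Glo assay; 5 microM ATP final; 60 min RT reaction; HEPES pH 7.4/EGTA/CHAPS, 5% DMSO; controls lacking substrate or enzyme; luminescent end-point.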
HP1b binding inh: HP1-beta chromodomain-methylated histone interaction inhibition; Potency, µM (top dose mostly 114 µM), without a hit: top-dose activity change, negative = inhibition, hits mostly inhibitors; AID 540317; 390,000 compounds, 0.56% hits; AlphaScreen HP1-beta / biotin-H3K9me3 peptide binding; note: potency is the fitted concentration of half-maximal effect; nearly all actives have a fitted effect of over 70% in size
Target sequence (P83916 whole entry, looked up): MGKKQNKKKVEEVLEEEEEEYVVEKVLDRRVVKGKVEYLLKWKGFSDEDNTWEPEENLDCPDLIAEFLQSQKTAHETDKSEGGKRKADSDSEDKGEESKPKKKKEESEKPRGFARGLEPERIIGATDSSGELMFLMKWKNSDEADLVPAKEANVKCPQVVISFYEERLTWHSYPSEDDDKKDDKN
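AlphaScreen: HP1-beta (50 nM) preformed 30 min with biotin-H3(1-18)K9me3 peptide (50 nM) in PBS pH 7.4, 0.01% Tween-20. Compound added for 30 min at RT, then streptavidin donor/nickel chelate acceptor beads (10 ug/mL) for 30 min.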
BAZ2B inh: inhibitors of human BAZ2B bromodomain. Q9UIF8. AlphaScreen BAZ2B-H3K14Ac peptide displacement. Potency, µM (series often up to 114 µM), without a hit: top-dose activity change, negative = inhibition, hits mostly inhibitors. 360,000 compounds, 4.4% hits. AID 504333; note: potency is the fitted concentration of half-maximal effect; % is set by controls: 0 for no effect and ±100 for the full control effect; nearly all actives have a fitted effect of over 60% in size
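Compounds, titrated to a top concentration of 110 uM, were incubated 30 min at room temperature with preformed BAZ2B/acetyl-K14 H3 peptide complex (50 nM each). Proximity signal was measured by AlphaScreen after 20 min with beads.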
PLK1 PBD block: inhibitors of human PLK1 polo-box domain binding. 360,000 compounds, 2.8% hits. AID 720504. Plk1 PBD binding of FITC phosphopeptide, fluorescence polarization. P53350. Potency, µM, inactives show max response, negative = inhibition, actives largely listed as inhibitors; note: potency is the fitted concentration of half-maximal effect; series mostly up to about 57 µM; % is set by controls: 0 for no effect and ±100 for the full control effect; nearly all actives have a fitted effect of over 65% in size
JMJD2A Tudor inh: inhibitors of human JMJD2A Tudor domain | AlphaScreen JMJD2A-Tudor / H3K4me3 peptide binding | Potency, µM (top dose mostly 114 µM), for inactives: top-dose activity change, negative = inhibition, hits mostly inhibitors | 390,000 compounds, 4.4% hits | AID 504339; note: potency is the fitted concentration of half-maximal effect; % is set by controls: 0 for no effect and ±100 for the full control effect; nearly all actives have a fitted effect of over 50% in size
G9a inh: inhibitors of human histone lysine methyltransferase G9a | Q96KQ7 | G9a H3K9 monomethylation, AlphaScreen, 2 h | Potency, µM (top dose mostly 102 µM), for inactives: at the highest dose activity, negative = inhibition, usual class: inhibitors | 350,000 compounds, 8.8% hits; note: potency is the fitted concentration of half-maximal effect; % is set by controls: 0 for no effect and ±100 for the full control effect; nearly all actives have a fitted effect of over 75% in size
Target sequence (Q96KQ7 913-1193 limits assumed): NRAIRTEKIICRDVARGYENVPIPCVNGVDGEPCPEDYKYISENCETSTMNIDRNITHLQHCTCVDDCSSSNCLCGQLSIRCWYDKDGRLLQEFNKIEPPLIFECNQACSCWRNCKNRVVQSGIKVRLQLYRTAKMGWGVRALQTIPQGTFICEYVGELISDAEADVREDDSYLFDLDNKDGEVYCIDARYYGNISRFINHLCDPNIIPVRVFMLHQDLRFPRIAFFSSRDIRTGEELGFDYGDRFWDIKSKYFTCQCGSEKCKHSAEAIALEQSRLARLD
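Quantitative HTS format: methyltransferase activity on a biotin-tagged H3K9 peptide is measured by AlphaScreen, using a rabbit anti-monomethyl-H3K9 antibody with streptavidin donor and anti-IgG acceptor beads. Final levels are 20 nM enzyme, 500 nM peptide, 20 uM SAM; 2 h RT.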
The depositor's hits bear a star; ? = inconclusive; . = no result shown; [ ] = dose if it differs, or a comment. Shown are actives, neighbours in structure and some others; about 12% of the full set was active somewhere. Unless noted, calls come from the whole dose curve; as a rule, active = well fitted curve in the direction sought with a large enough effect; inconclusive = small, poorly fitted or top-dose-only effect, or another doubt; inactive = no such curve, though single readings can be large; an effect the other way counts as inactive or inconclusive.

SMILES	PI5P4Ka inh	HP1b binding inh	BAZ2B inh	PLK1 PBD block	JMJD2A Tudor inh	G9a inh
COc1ccc(-n2c(O)c(/C=N/n3cnnc3)c3ccccc3c2=O)cc1	-11	15%	56µM*	-7%	45µM*	50µM*
Cc1cccc(-n2c(C)nc3cc(C(=O)NCc4ccc5c(c4)OCO5)ccc32)c1	3	4%	?	-5%	-34%	45µM*
CCC(C)(C)n1nnnc1C(c1ccc(O)cc1)N1CCc2ccccc2C1 (centres undefined)	-11	?	-35%	-19%	89µM*	2.5µM*
CCOC(=O)c1cc(-c2ccc(C)cc2)n(CCC(=O)NCCN(C)C)c1C	.	-13%	50µM*	1%	?	?
Cc1ccc(CNC(=O)c2ccc(N3Cc4ccccc4Oc4ncccc43)s2)cc1	.	36%	-2%	.	-11%	11%[59 µM]
O=C1C2CCCN2C(c2cccc(Br)c2)N1c1ccc(F)cc1 (centres undefined)	1	39%	9%	-11%	-6%	71µM*
O=C(CSc1nc(=O)n2ccccc2n1)N1CCCc2ccccc21	-5	7%	-4%	-1%	-22%	2%
Cc1ccc2c(c1)-c1c(cnc3cc(-c4ccc(F)cc4)nn13)CO2	.	42%	1%	.	4%	29%[59 µM]
O=c1c2c(-c3ccc([N+](=O)[O-])cc3)csc2nc2n1CCC2	-17	?	-1%	27µM*	-30%	7.9µM*
c1ccc(-c2csc(NC3CCCCC3)n2)cc1	21	-12%	-30%	-16%	-23%	50µM*
Nn1c(-c2cccc([N+](=O)[O-])c2)nc2ccccc2c1=O	2	15%	19%	-12%	-9%	-1%
O=C1C2CCCCC2C(=O)N1c1cccc(OS(=O)(=O)c2ccccc2)c1 (centres undefined)	-1	34%	-2%	-5%	-6%	-4%[59 µM]
Cc1cc(/C=N/O)c(C)n1-c1ccc(Br)cc1	4	?	45µM*	-7%	?	?
CCOC1=C2[C@@H](CN(S(=O)(=O)c3ccc(C)cc3)[C@H]2c2ccc(CC)cc2)[C@H]2C(=O)N(C)C(=O)[C@H]2C1	13	.	.	-5%	.	.
CN(CC(=O)Nc1ccc(F)c(F)c1F)C(=O)C1=COCCO1	-3	7%	-1%	-3%	-11%	-6%
O=c1c2ccccc2nc2n1C(CBr)CN2 (centres undefined)	-5	66%	-2%	-22%	-18%	17%[59 µM]
COCCCN(C(=O)c1cc2c(s1)CCC2)c1c(N)n(Cc2ccccc2)c(=O)[nH]c1=O	?	1%	?	-15%	-27%	-42%
COc1ccccc1NC(=O)CC1S/C(=N/N=C(\C)C2CCCCC2)NC1=O (centres undefined)	18	36%	-36%	-13%	-23%	.
CCCCOC(=O)c1ccc(Nc2nc3ccc(C)cc3n3cnnc23)cc1	.	35%	0%	.	-4%	2%[59 µM]
Cn1nc(-c2ccccc2F)c2cc(C(=O)NCCc3ccc(Cl)cc3)sc21	.	42%	.	.	0%	-4%[59 µM]
Cc1cc2n(n1)SC(Nc1ccc(F)c(Cl)c1)N2 (centres undefined)	.	-28%	-4%	-14%	?	1.4µM*
O=C(CCCC(=O)N(c1cccc(F)c1)C(C(=O)NC1CCCC1)c1ccc(O)cc1)Nc1ccccn1 (centres undefined)	-10	3%	-16%	?	79µM*	-26%
CCc1ccc(N2C(=O)CC(NNc3nc4ccccc4s3)C2=O)cc1 (centres undefined)	-9	21%	-11%	-3%	-20%	14µM*
Cc1ccc(NC(=O)C(=O)NCC(c2cccnc2)N2CCN(Cc3ccccc3)CC2)cc1Cl (centres undefined)	.	24%	-11%	.	-12%	-20%[59 µM]
COc1ccc(C2=NN(c3nc(-c4ccccc4)c(CC(=O)O)s3)C(c3ccco3)C2)cc1 (centres undefined)	?	-14%	50µM*	11µM*	79µM*	14µM*
Cc1ccc(NC(=O)N/C=C/c2ccco2)cc1	.	-11%	79µM*	-10%	50µM*	?
COc1ccc(-c2csc3ncnc(N4CCN(c5ccccc5)CC4)c23)cc1	1	-7%	?	-9%	?	71µM*
CCCCn1nnc(NC(=O)c2ccc(-c3ccccc3[N+](=O)[O-])o2)n1	-16	11%	-24%	-3%	-20%	?
Cc1ccccc1C(=O)Nc1nc(=S)ss1	?	-42%	2%	11µM*	?	13µM*
